{"source": "PubChem BioAssay", "note": "Activity calls are given as the source filed them. Rule as the data show it: active = nuclear beta-catenin stimulation mostly above about 4.2% (no sharp cut-off); inactive = mostly below about 10%."}
{"assay": "stimulators of nuclear beta-catenin in C2C12, primary screen, imaging, WNT3A-conditioned medium, mouse C2C12, NPC library (AID 1117326); also: reference of the scale not given here", "conditions": "at 10 µM, stronger effect = higher value"}
{"molecule": "CCN(CC)CCOC(=O)C(c1ccccc1)c1ccccc1", "nuclear beta-catenin stimulation": "0.8% (inactive)"}
{"molecule": "CCOC(=O)[C@H](CCc1ccccc1)N[C@@H](C)C(=O)N1CCC[C@H]1C(=O)O", "nuclear beta-catenin stimulation": "4.4% (inactive)"}
{"molecule": "COc1ccc2c(c1)c(CC(=O)OCC(=O)O)c(C)n2C(=O)c1ccc(Cl)cc1", "nuclear beta-catenin stimulation": "1.8% (inactive)"}
{"molecule": "COc1cc(OC)cc(OC)c1", "nuclear beta-catenin stimulation": "1.2% (inactive)"}
{"molecule": "O=C1c2ccccc2C(=O)C1c1ccccc1", "nuclear beta-catenin stimulation": "0.3% (inactive)"}
{"molecule": "Cc1cccc(C(=O)O)c1O", "nuclear beta-catenin stimulation": "0% (inactive)"}
{"molecule": "O=c1[nH]cnc2c1ncn2[C@@H]1O[C@H](CO)[C@@H](O)[C@H]1O", "nuclear beta-catenin stimulation": "-1% (inactive)"}
{"molecule": "CCN(CC)CCNC(=O)COc1ccc(OC)cc1", "nuclear beta-catenin stimulation": "0.5% (inactive)"}
{"molecule": "C#CCN[C@@H]1CCc2ccccc21", "nuclear beta-catenin stimulation": "0.9% (inactive)"}
{"molecule": "Cc1cc(NC(=O)C2=C(O)c3ccccc3S(=O)(=O)N2C)no1", "nuclear beta-catenin stimulation": "4% (inactive)"}
{"molecule": "CC1=C(C(=O)O)N2C(=O)[C@@H](NC(=O)[C@H](N)C3=CCC=CC3)[C@H]2SC1", "nuclear beta-catenin stimulation": "-1.1% (inactive)"}
{"molecule": "CC(=O)O[C@]1(C(C)=O)CC[C@H]2[C@@H]3C=C(Cl)C4=CC(=O)CC[C@]4(C)[C@H]3CC[C@@]21C", "nuclear beta-catenin stimulation": "1.1% (inactive)"}
{"molecule": "CN1CCN(C(c2ccccc2)c2ccccc2)CC1", "nuclear beta-catenin stimulation": "-2.3% (inactive)"}
{"molecule": "O=C1c2ccccc2C(=O)c2c1ccc(O)c2O", "nuclear beta-catenin stimulation": "1.2% (inactive)"}
{"molecule": "Cc1cccc(N(C)C(=S)Oc2ccc3ccccc3c2)c1", "nuclear beta-catenin stimulation": "-0.1% (inactive)"}
{"molecule": "Cc1c[nH]c2ccccc12", "nuclear beta-catenin stimulation": "2% (inactive)"}
{"molecule": "CC(C)(Sc1cc(C(C)(C)C)c(O)c(C(C)(C)C)c1)Sc1cc(C(C)(C)C)c(O)c(C(C)(C)C)c1", "nuclear beta-catenin stimulation": "4.3% (inactive)"}
{"molecule": "COc1cc(/C=C/C(=O)CC(=O)/C=C/c2ccc(O)c(OC)c2)ccc1O", "nuclear beta-catenin stimulation": "1.5% (inactive)"}
{"molecule": "N=C(N)N", "nuclear beta-catenin stimulation": "-1.9% (inactive)"}
{"molecule": "CCO/C([O-])=N/c1c[n+](N2CCOCC2)no1", "nuclear beta-catenin stimulation": "0.8% (inactive)"}
{"molecule": "Cc1c(C(=O)O)c(O)cc2c1C(=O)c1c(O)c([C@@H]3O[C@H](CO)[C@@H](O)[C@H](O)[C@H]3O)c(O)c(O)c1C2=O", "nuclear beta-catenin stimulation": "0% (inactive)"}
{"molecule": "CN1CCC[C@@H]1CCO[C@](C)(c1ccccc1)c1ccc(Cl)cc1", "nuclear beta-catenin stimulation": "7.8% (inactive)"}
{"molecule": "c1ccc(CN(CC2=NCCN2)c2ccccc2)cc1", "nuclear beta-catenin stimulation": "3.4% (inactive)"}
{"molecule": "NC(CS)C(=O)O", "note": "(stereo unspecified)", "nuclear beta-catenin stimulation": "-0.1% (inactive)"}
{"molecule": "CCOc1ccc2nc3cc(N)ccc3c(N)c2c1", "nuclear beta-catenin stimulation": "9.5% (inactive)"}
{"molecule": "Cn1c(=O)c2c(ncn2CC(O)CO)n(C)c1=O", "note": "(stereo unspecified)", "nuclear beta-catenin stimulation": "-0.1% (inactive)"}
{"molecule": "CCCc1ncc(C[n+]2ccccc2C)c(N)n1", "nuclear beta-catenin stimulation": "-1.3% (inactive)"}
{"molecule": "CC(C)NC[C@@H](O)COc1cccc2ccccc12", "nuclear beta-catenin stimulation": "-0.4% (inactive)"}
{"molecule": "Cc1ccc(C(=O)c2ccc(CC(=O)O)n2C)cc1", "nuclear beta-catenin stimulation": "5.9% (inactive)"}
{"molecule": "CS(=O)(=O)c1ccc([C@@H](O)[C@@H](CO)NC(=O)C(Cl)Cl)cc1", "nuclear beta-catenin stimulation": "2.7% (inactive)"}
{"molecule": "COCCCOc1cc(C[C@@H](C[C@H](N)[C@@H](O)C[C@H](C(=O)NCC(C)(C)C(N)=O)C(C)C)C(C)C)ccc1OC", "nuclear beta-catenin stimulation": "-0.6% (inactive)"}
{"molecule": "Cc1ccsc1/C=C/C1=NCCCN1C", "nuclear beta-catenin stimulation": "-0.7% (inactive)"}
{"molecule": "CC(=O)OCC(=O)[C@@]1(O)[C@H](OC(C)=O)C[C@H]2[C@@H]3CCC4=CC(=O)C=C[C@]4(C)[C@@]3(F)[C@@H](O)C[C@@]21C", "nuclear beta-catenin stimulation": "0.9% (inactive)"}
{"molecule": "CCCCC(=O)O[C@]1(C(=O)CO)[C@@H](C)C[C@H]2[C@@H]3CCC4=CC(=O)C=C[C@]4(C)[C@@]3(F)[C@@H](O)C[C@@]21C", "nuclear beta-catenin stimulation": "2.9% (inactive)"}
{"molecule": "C[C@@H]1CN(c2c(F)c(F)c3c(=O)c(C(=O)O)cn(C4CC4)c3c2F)C[C@H](C)N1", "nuclear beta-catenin stimulation": "-0.9% (inactive)"}
{"molecule": "NCCCC[C@H](N[C@@H](CCc1ccccc1)C(=O)O)C(=O)N1CCC[C@H]1C(=O)O", "nuclear beta-catenin stimulation": "0.4% (inactive)"}
{"molecule": "C[C@@H]1CC[C@@]2(OC1)O[C@H]1C[C@H]3[C@@H]4CC[C@H]5C[C@@H](O)CC[C@]5(C)[C@H]4CC(=O)[C@]3(C)[C@H]1[C@@H]2C", "nuclear beta-catenin stimulation": "6.5% (inactive)"}
{"molecule": "CCCCOc1cc(C(=O)NCCN(CC)CC)c2ccccc2n1", "nuclear beta-catenin stimulation": "5.7% (inactive)"}
{"assay": "stimulators of nuclear beta-catenin in C2C12, primary screen, imaging, WNT3A-conditioned medium, mouse C2C12, NPC library (AID 1117326); also: reference of the scale not given here", "conditions": "stimulation, at 2 µM, stronger effect = higher value", "units": {"nuclear beta-catenin stimulation": "%"}}
{"molecule": "CCN(CC)CCOC(=O)C(c1ccccc1)c1ccccc1", "nuclear beta-catenin stimulation": -1.4}
{"molecule": "CCOC(=O)[C@H](CCc1ccccc1)N[C@@H](C)C(=O)N1CCC[C@H]1C(=O)O", "nuclear beta-catenin stimulation": 1.5}
{"molecule": "COc1ccc2c(c1)c(CC(=O)OCC(=O)O)c(C)n2C(=O)c1ccc(Cl)cc1", "nuclear beta-catenin stimulation": 0.4}
{"molecule": "COc1cc(OC)cc(OC)c1", "nuclear beta-catenin stimulation": -0.8}
{"molecule": "O=C1c2ccccc2C(=O)C1c1ccccc1", "nuclear beta-catenin stimulation": 0.6}
{"molecule": "Cc1cccc(C(=O)O)c1O", "nuclear beta-catenin stimulation": 0.4}
{"molecule": "O=c1[nH]cnc2c1ncn2[C@@H]1O[C@H](CO)[C@@H](O)[C@H]1O", "nuclear beta-catenin stimulation": 3.1}
{"molecule": "CCN(CC)CCNC(=O)COc1ccc(OC)cc1", "nuclear beta-catenin stimulation": 1.9}
{"molecule": "C#CCN[C@@H]1CCc2ccccc21", "nuclear beta-catenin stimulation": 1.4}
{"molecule": "Cc1cc(NC(=O)C2=C(O)c3ccccc3S(=O)(=O)N2C)no1", "nuclear beta-catenin stimulation": 1.7}
{"molecule": "CC1=C(C(=O)O)N2C(=O)[C@@H](NC(=O)[C@H](N)C3=CCC=CC3)[C@H]2SC1", "nuclear beta-catenin stimulation": -2.4}
{"molecule": "CC(=O)O[C@]1(C(C)=O)CC[C@H]2[C@@H]3C=C(Cl)C4=CC(=O)CC[C@]4(C)[C@H]3CC[C@@]21C", "nuclear beta-catenin stimulation": -0.3}
{"molecule": "CN1CCN(C(c2ccccc2)c2ccccc2)CC1", "nuclear beta-catenin stimulation": -0.3}
{"molecule": "O=C1c2ccccc2C(=O)c2c1ccc(O)c2O", "nuclear beta-catenin stimulation": 0.3}
{"molecule": "Cc1cccc(N(C)C(=S)Oc2ccc3ccccc3c2)c1", "nuclear beta-catenin stimulation": 1.3}
{"molecule": "Cc1c[nH]c2ccccc12", "nuclear beta-catenin stimulation": 0.3}
{"molecule": "CC(C)(Sc1cc(C(C)(C)C)c(O)c(C(C)(C)C)c1)Sc1cc(C(C)(C)C)c(O)c(C(C)(C)C)c1", "nuclear beta-catenin stimulation": 6}
{"molecule": "COc1cc(/C=C/C(=O)CC(=O)/C=C/c2ccc(O)c(OC)c2)ccc1O", "nuclear beta-catenin stimulation": -2.5}
{"molecule": "N=C(N)N", "nuclear beta-catenin stimulation": 0.6}
{"molecule": "CCO/C([O-])=N/c1c[n+](N2CCOCC2)no1", "nuclear beta-catenin stimulation": 1.2}
{"molecule": "Cc1c(C(=O)O)c(O)cc2c1C(=O)c1c(O)c([C@@H]3O[C@H](CO)[C@@H](O)[C@H](O)[C@H]3O)c(O)c(O)c1C2=O", "nuclear beta-catenin stimulation": 0.8}
{"molecule": "CN1CCC[C@@H]1CCO[C@](C)(c1ccccc1)c1ccc(Cl)cc1", "nuclear beta-catenin stimulation": 2.3}
{"molecule": "c1ccc(CN(CC2=NCCN2)c2ccccc2)cc1", "nuclear beta-catenin stimulation": 2.4}
{"molecule": "NC(CS)C(=O)O", "note": "(stereo unspecified)", "nuclear beta-catenin stimulation": 0.4}
{"molecule": "CCOc1ccc2nc3cc(N)ccc3c(N)c2c1", "nuclear beta-catenin stimulation": 0.7}
{"molecule": "Cn1c(=O)c2c(ncn2CC(O)CO)n(C)c1=O", "note": "(stereo unspecified)", "nuclear beta-catenin stimulation": 0.8}
{"molecule": "CCCc1ncc(C[n+]2ccccc2C)c(N)n1", "nuclear beta-catenin stimulation": -2}
{"molecule": "CC(C)NC[C@@H](O)COc1cccc2ccccc12", "nuclear beta-catenin stimulation": 1.7}
{"molecule": "Cc1ccc(C(=O)c2ccc(CC(=O)O)n2C)cc1", "nuclear beta-catenin stimulation": 3.5}
{"molecule": "CS(=O)(=O)c1ccc([C@@H](O)[C@@H](CO)NC(=O)C(Cl)Cl)cc1", "nuclear beta-catenin stimulation": 2.3}
{"molecule": "COCCCOc1cc(C[C@@H](C[C@H](N)[C@@H](O)C[C@H](C(=O)NCC(C)(C)C(N)=O)C(C)C)C(C)C)ccc1OC", "nuclear beta-catenin stimulation": 2.2}
{"molecule": "Cc1ccsc1/C=C/C1=NCCCN1C", "nuclear beta-catenin stimulation": 0.1}
{"molecule": "CC(=O)OCC(=O)[C@@]1(O)[C@H](OC(C)=O)C[C@H]2[C@@H]3CCC4=CC(=O)C=C[C@]4(C)[C@@]3(F)[C@@H](O)C[C@@]21C", "nuclear beta-catenin stimulation": 1.1}
{"molecule": "CCCCC(=O)O[C@]1(C(=O)CO)[C@@H](C)C[C@H]2[C@@H]3CCC4=CC(=O)C=C[C@]4(C)[C@@]3(F)[C@@H](O)C[C@@]21C", "nuclear beta-catenin stimulation": 5.5}
{"molecule": "C[C@@H]1CN(c2c(F)c(F)c3c(=O)c(C(=O)O)cn(C4CC4)c3c2F)C[C@H](C)N1", "nuclear beta-catenin stimulation": 1.1}
{"molecule": "NCCCC[C@H](N[C@@H](CCc1ccccc1)C(=O)O)C(=O)N1CCC[C@H]1C(=O)O", "nuclear beta-catenin stimulation": 0.9}
{"molecule": "C[C@@H]1CC[C@@]2(OC1)O[C@H]1C[C@H]3[C@@H]4CC[C@H]5C[C@@H](O)CC[C@]5(C)[C@H]4CC(=O)[C@]3(C)[C@H]1[C@@H]2C", "nuclear beta-catenin stimulation": 4.8}
{"molecule": "CCCCOc1cc(C(=O)NCCN(CC)CC)c2ccccc2n1", "nuclear beta-catenin stimulation": 1.8}
